Measurements: the supplement of paper PMC12494721
Where a name gives a salt, the structure may show the parent alone.

What follows are compounds tested on Ruminococcus gnavus DSM 108212 (assay: growth (OD595) fold change vs plate DMSO controls (fold change (ratio)); higher = more growth). Conditions: 20 µM; incubation time: 27 h, anaerobic, 37 °C.
Outline: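 Anaerobic 27 h, 37 °C mGAM 96-well cultures were shaken, then read for absorbance at 595 nm. Values were blank-subtracted and corrected for compound background using 20 µM compound solutions in water. A calibration factor of 5 converted them to OD. Growth is the fold change versus the median of plate DMSO controls. Fold changes above 1.5 were set to NA, and values are the mean of 2 biological replicates.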

SMILES | growth
C[C@@H]1C[C@@H]([C@H](O)CC2CC(=O)NC(=O)C2)C(=O)[C@@H](C)C1 [Cycloheximide] | 1.25
CCNC1(c2cccs2)CCCCC1=O (stereo unspecified) [Tiletamine hydrochloride] | 1.15
CCCC1COC(Cn2cncn2)(c2ccc(Cl)cc2Cl)O1 (stereo unspecified) | 0.947
ClC1C(Cl)C(Cl)C(Cl)C(Cl)C1Cl (stereo unspecified) | 1.14
CN1C[C@H](CNC(=O)OCc2ccccc2)C[C@@H]2c3cccc4c3c(cn4C)C[C@H]21 [Metergoline] | 1.03
O=[N+]([O-])O[C@@H]1CO[C@H]2[C@@H]1OC[C@@H]2O [Isosorbide mononitrate] | 1.31
C[N+]1(C)CCCCC1 | 1.04
N#Cc1nn(-c2c(Cl)cc(C(F)(F)F)cc2Cl)c(N)c1[S+]([O-])C(F)(F)F (stereo unspecified) | 1.02
COCC(=O)N(c1c(C)cccc1C)[C@H](C)C(=O)OC | 0.974
Cc1cc(C(F)(C(F)(F)F)C(F)(F)F)ccc1NC(=O)c1cccc(I)c1C(=O)NC(C)(C)CS(C)(=O)=O | 0.917
CC1C=CC=CCCC=CC=CC=CC=CC(OC2OC(C)C(O)C(N)C2O)CC2OC(O)(CC(O)C(O)CCC(O)CC(O)CC(O)CC(=O)OC(C)C(C)C1O)CC(O)C2C(=O)O (stereo unspecified) [Nystatine] | 1.16
CCOC(=O)CC(SP(=S)(OC)OC)C(=O)OCC (stereo unspecified) | 0.941
Fc1ccc([C@]2(Cn3cncn3)O[C@H]2c2ccccc2Cl)cc1 (racemic) | 1.04
O=C(Nc1ccccc1-c1ccc(Cl)cc1)c1cccnc1Cl | 0.965
CCN(CC)c1nc(C)cc(OP(=S)(OC)OC)n1 | 1.13
O=C(O[C@H]1C[N+]2(CCCOc3ccccc3)CCC1CC2)C(O)(c1cccs1)c1cccs1 [Aclidinium bromide] | 1.14
CCC(C)(c1ccc(O)cc1)c1ccc(O)cc1 [Bisphenol B] | 1.02
CNC(=O)/C=C(\C)OP(=O)(OC)OC | 0.948

SMILES | growth
CO/C=C(/C(=O)OC)c1ccccc1Oc1cc(Oc2ccccc2C#N)ncn1 | 0.966
C[C@@H]1CN([C@H]2CC[C@](C#N)(c3ccc(F)cc3)CC2)CC[C@]1(C(=O)O)c1ccccc1 [Levocabastine hydrochloride] | 1.07
O=C(O)c1nc(Cl)ccc1Cl | 0.95
CCn1cc(C(=O)O)c(=O)c2cc3c(cc21)OCO3 [Oxolinic acid] | 0.896
CC(C)(C)C(O)(CCc1ccc(Cl)cc1)Cn1cncn1 (stereo unspecified) | 1.02
C[C@]12C=CC(=O)C=C1CC[C@@H]1[C@@H]2CC[C@@]2(C)[C@H]1CC[C@]2(C)O [Methandrostenolone] | 0.931
COP(=S)(OC)Oc1nc(Cl)c(Cl)cc1Cl | 1.01
O=C(O)C(F)(F)C(F)(F)C(F)(F)C(F)(F)C(F)(F)C(F)(F)F [PFHpA (Perfluoroheptanoic acid)] | 0.995
OCC(O)CCl (racemic) | 0.97
CC(=O)O[C@H]1CC[C@@]2(C)C(=CC[C@@H]3[C@@H]2CC[C@]2(C)C(=O)CC[C@@H]32)C1 [Dehydroisoandosterone 3-acetate] | 1.08
CC(C)N(C(=O)COc1nnc(C(F)(F)F)s1)c1ccc(F)cc1 | 0.978
CC(=O)OCC(=O)[C@H]1CC[C@H]2[C@@H]3CC[C@H]4C[C@H](O)CC[C@]4(C)[C@H]3C(=O)C[C@]12C [Alfadolone acetate] | 1.11
C[C@]12CC[C@@H]3c4ccc(OC(=O)N(CCCl)CCCl)cc4CC[C@H]3[C@@H]1CC[C@@H]2O [Estramustine] | 1.24
CCC(=O)Nc1ccc(Cl)c(Cl)c1 | 1.01
O=P1(N(CCCl)CCCl)NCCCO1 (stereo unspecified) [Cyclophosphamide] | 1.11
Cc1cc(C(C#N)c2ccc(Cl)cc2)c(Cl)cc1NC(=O)c1cc(I)cc(I)c1O (stereo unspecified) [Closantel] | 0.185
COP(=S)(OC)SCN1C(=O)c2ccccc2C1=O | 0.965
C#CCOc1ccc(CCNC(=O)C(OCC#C)c2ccc(Cl)cc2)cc1OC (stereo unspecified) | 0.954
